# Assay results from the supplement of paper PMC4466140.
# Molecular target: AgAbp1
# Experiment: SPOT peptide array binding signal intensity (averaged, normalized) (arbitrary units (background-subtracted, floor 0; scale differs between SH3 domains)); higher = stronger binding of the SH3 domain to the peptide
# How it was run: (§1)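 The binding signal is the normalized, background-subtracted spot intensity averaged over replicates; its arbitrary units differ between domains. It was obtained by incubating 10 μg/ml GST-fused SH3 domains from four yeast species overnight at 4°C in TBS-based blocking buffer on cellulose membranes with synthetic 15-mer peptides, cysteines replaced by serines, then detecting with anti-GST antibody, HRP anti-mouse secondary and luminol.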
row,Binder,SPOT peptide array binding signal intensity
1,RPVPRRPSQPLNTLS,306

# Molecular target: AgBbc1
# Experiment: as above
# How it was run: as §1
row,Binder,SPOT peptide array binding signal intensity
1,RPVPRRPSQPLNTLS,801

# Molecular target: AgBem1-D1
# Experiment: as above
# How it was run: as §1
row,Binder,SPOT peptide array binding signal intensity
1,RPVPRRPSQPLNTLS,68.5

# Molecular target: AgBzz1-D1
# Experiment: as above
# How it was run: as §1
row,Binder,SPOT peptide array binding signal intensity
1,RPVPRRPSQPLNTLS,100

# Molecular target: AgBzz1-D2
# Experiment: as above
# How it was run: as §1
row,Binder,SPOT peptide array binding signal intensity
1,RPVPRRPSQPLNTLS,89

# Molecular target: AgCyk3
# Experiment: as above
# How it was run: as §1
row,Binder,SPOT peptide array binding signal intensity
1,RPVPRRPSQPLNTLS,1.25

# Molecular target: AgFus1
# Experiment: as above
# How it was run: as §1
row,Binder,SPOT peptide array binding signal intensity
1,RPVPRRPSQPLNTLS,24

# Molecular target: AgHof1
# Experiment: as above
# How it was run: as §1
row,Binder,SPOT peptide array binding signal intensity
1,RPVPRRPSQPLNTLS,32.8

# Molecular target: AgHse1
# Experiment: as above
# How it was run: as §1
row,Binder,SPOT peptide array binding signal intensity
1,RPVPRRPSQPLNTLS,67.5

# Molecular target: AgLsb1
# Experiment: as above
# How it was run: as §1
row,Binder,SPOT peptide array binding signal intensity
1,RPVPRRPSQPLNTLS,94.8

# Molecular target: AgLsb4
# Experiment: as above
# How it was run: as §1
row,Binder,SPOT peptide array binding signal intensity
1,RPVPRRPSQPLNTLS,2090

# Molecular target: AgMyo5
# Experiment: as above
# How it was run: as §1
row,Binder,SPOT peptide array binding signal intensity
1,RPVPRRPSQPLNTLS,≤ 0

# Molecular target: AgNbp2
# Experiment: as above
# How it was run: as §1
row,Binder,SPOT peptide array binding signal intensity
1,RPVPRRPSQPLNTLS,2250

# Molecular target: AgRvs167
# Experiment: as above
# How it was run: as §1
row,Binder,SPOT peptide array binding signal intensity
1,RPVPRRPSQPLNTLS,182

# Molecular target: AgSho1
# Experiment: as above
# How it was run: as §1
row,Binder,SPOT peptide array binding signal intensity
1,RPVPRRPSQPLNTLS,12.8

# Molecular target: AgSla1-D1-D2
# Experiment: as above
# How it was run: as §1
row,Binder,SPOT peptide array binding signal intensity
1,RPVPRRPSQPLNTLS,17

# Molecular target: AgSla1-D3
# Experiment: as above
# How it was run: as §1
row,Binder,SPOT peptide array binding signal intensity
1,RPVPRRPSQPLNTLS,7.12

# Molecular target: CaAbp1-D1
# Experiment: as above
# How it was run: as §1
row,Binder,SPOT peptide array binding signal intensity
1,RPVPRRPSQPLNTLS,456

# Molecular target: CaAbp1-D2
# Experiment: as above
# How it was run: as §1
row,Binder,SPOT peptide array binding signal intensity
1,RPVPRRPSQPLNTLS,805

# Molecular target: CaBbc1
# Experiment: as above
# How it was run: as §1
row,Binder,SPOT peptide array binding signal intensity
1,RPVPRRPSQPLNTLS,1900

# Molecular target: CaBem1-D1
# Experiment: as above
# How it was run: as §1
row,Binder,SPOT peptide array binding signal intensity
1,RPVPRRPSQPLNTLS,34

# Molecular target: CaBzz1-D1
# Experiment: as above
# How it was run: as §1
row,Binder,SPOT peptide array binding signal intensity
1,RPVPRRPSQPLNTLS,388

# Molecular target: CaBzz1-D2
# Experiment: as above
# How it was run: as §1
row,Binder,SPOT peptide array binding signal intensity
1,RPVPRRPSQPLNTLS,189

# Molecular target: CaCyk3
# Experiment: as above
# How it was run: as §1
row,Binder,SPOT peptide array binding signal intensity
1,RPVPRRPSQPLNTLS,413

# Molecular target: CaFus1
# Experiment: as above
# How it was run: as §1
row,Binder,SPOT peptide array binding signal intensity
1,RPVPRRPSQPLNTLS,141

# Molecular target: CaHof1
# Experiment: as above
# How it was run: as §1
row,Binder,SPOT peptide array binding signal intensity
1,RPVPRRPSQPLNTLS,0.25

# Molecular target: CaHse1
# Experiment: as above
# How it was run: as §1
row,Binder,SPOT peptide array binding signal intensity
1,RPVPRRPSQPLNTLS,56.1

# Molecular target: CaLsb1
# Experiment: as above
# How it was run: as §1
row,Binder,SPOT peptide array binding signal intensity
1,RPVPRRPSQPLNTLS,1.25

# Molecular target: CaLsb4
# Experiment: as above
# How it was run: as §1
row,Binder,SPOT peptide array binding signal intensity
1,RPVPRRPSQPLNTLS,2000

# Molecular target: CaMyo5
# Experiment: as above
# How it was run: as §1
row,Binder,SPOT peptide array binding signal intensity
1,RPVPRRPSQPLNTLS,8

# Molecular target: CaNbp2
# Experiment: as above
# How it was run: as §1
row,Binder,SPOT peptide array binding signal intensity
1,RPVPRRPSQPLNTLS,1770

# Molecular target: CaRvs167
# Experiment: as above
# How it was run: as §1
row,Binder,SPOT peptide array binding signal intensity
1,RPVPRRPSQPLNTLS,1240

# Molecular target: CaRvs167-3
# Experiment: as above
# How it was run: as §1
row,Binder,SPOT peptide array binding signal intensity
1,RPVPRRPSQPLNTLS,6

# Molecular target: CaSho1
# Experiment: as above
# How it was run: as §1
row,Binder,SPOT peptide array binding signal intensity
1,RPVPRRPSQPLNTLS,19.5

# Molecular target: CaSla1-D1-D2
# Experiment: as above
# How it was run: as §1
row,Binder,SPOT peptide array binding signal intensity
1,RPVPRRPSQPLNTLS,796

# Molecular target: CaSla1-D3
# Experiment: as above
# How it was run: as §1
row,Binder,SPOT peptide array binding signal intensity
1,RPVPRRPSQPLNTLS,5

# Molecular target: ScAbp1
# Experiment: as above
# How it was run: as §1
row,Binder,SPOT peptide array binding signal intensity
1,RPVPRRPSQPLNTLS,280

# Molecular target: ScBbc1
# Experiment: as above
# How it was run: as §1
row,Binder,SPOT peptide array binding signal intensity
1,RPVPRRPSQPLNTLS,514

# Molecular target: ScBem1-D1
# Experiment: as above
# How it was run: as §1
row,Binder,SPOT peptide array binding signal intensity
1,RPVPRRPSQPLNTLS,6.5

# Molecular target: ScBzz1-D1
# Experiment: as above
# How it was run: as §1
row,Binder,SPOT peptide array binding signal intensity
1,RPVPRRPSQPLNTLS,43.2

# Molecular target: ScBzz1-D2
# Experiment: as above
# How it was run: as §1
row,Binder,SPOT peptide array binding signal intensity
1,RPVPRRPSQPLNTLS,25.8

# Molecular target: ScCyk3
# Experiment: as above
# How it was run: as §1
row,Binder,SPOT peptide array binding signal intensity
1,RPVPRRPSQPLNTLS,22

# Molecular target: ScFus1
# Experiment: as above
# How it was run: as §1
row,Binder,SPOT peptide array binding signal intensity
1,RPVPRRPSQPLNTLS,≤ 0

# Molecular target: ScHof1
# Experiment: as above
# How it was run: as §1
row,Binder,SPOT peptide array binding signal intensity
1,RPVPRRPSQPLNTLS,0.5

# Molecular target: ScHse1
# Experiment: as above
# How it was run: as §1
row,Binder,SPOT peptide array binding signal intensity
1,RPVPRRPSQPLNTLS,389

# Molecular target: ScLsb1
# Experiment: as above
# How it was run: as §1
row,Binder,SPOT peptide array binding signal intensity
1,RPVPRRPSQPLNTLS,258

# Molecular target: ScLsb2
# Experiment: as above
# How it was run: as §1
row,Binder,SPOT peptide array binding signal intensity
1,RPVPRRPSQPLNTLS,56

# Molecular target: ScLsb3
# Experiment: as above
# How it was run: as §1
row,Binder,SPOT peptide array binding signal intensity
1,RPVPRRPSQPLNTLS,5960

# Molecular target: ScLsb4
# Experiment: as above
# How it was run: as §1
row,Binder,SPOT peptide array binding signal intensity
1,RPVPRRPSQPLNTLS,1750

# Molecular target: ScMyo3
# Experiment: as above
# How it was run: as §1
row,Binder,SPOT peptide array binding signal intensity
1,RPVPRRPSQPLNTLS,2

# Molecular target: ScMyo5
# Experiment: as above
# How it was run: as §1
row,Binder,SPOT peptide array binding signal intensity
1,RPVPRRPSQPLNTLS,1.25

# Molecular target: ScNbp2
# Experiment: as above
# How it was run: as §1
row,Binder,SPOT peptide array binding signal intensity
1,RPVPRRPSQPLNTLS,3100

# Molecular target: ScPex13
# Experiment: as above
# How it was run: as §1
row,Binder,SPOT peptide array binding signal intensity
1,RPVPRRPSQPLNTLS,1420

# Molecular target: ScRvs167
# Experiment: as above
# How it was run: as §1
row,Binder,SPOT peptide array binding signal intensity
1,RPVPRRPSQPLNTLS,2300

# Molecular target: ScSho1
# Experiment: as above
# How it was run: as §1
row,Binder,SPOT peptide array binding signal intensity
1,RPVPRRPSQPLNTLS,163

# Molecular target: ScSla1-D1-D2
# Experiment: as above
# How it was run: as §1
row,Binder,SPOT peptide array binding signal intensity
1,RPVPRRPSQPLNTLS,1000

# Molecular target: ScSla1-D3
# Experiment: as above
# How it was run: as §1
row,Binder,SPOT peptide array binding signal intensity
1,RPVPRRPSQPLNTLS,18

# Molecular target: SpAbp1-D1
# Experiment: as above
# How it was run: as §1
row,Binder,SPOT peptide array binding signal intensity
1,RPVPRRPSQPLNTLS,147

# Molecular target: SpBbc1
# Experiment: as above
# How it was run: as §1
row,Binder,SPOT peptide array binding signal intensity
1,RPVPRRPSQPLNTLS,380

# Molecular target: SpBzz1-D1
# Experiment: as above
# How it was run: as §1
row,Binder,SPOT peptide array binding signal intensity
1,RPVPRRPSQPLNTLS,466

# Molecular target: SpBzz1-D2
# Experiment: as above
# How it was run: as §1
row,Binder,SPOT peptide array binding signal intensity
1,RPVPRRPSQPLNTLS,1.5

# Molecular target: SpCyk3
# Experiment: as above
# How it was run: as §1
row,Binder,SPOT peptide array binding signal intensity
1,RPVPRRPSQPLNTLS,6.75

# Molecular target: SpHof1
# Experiment: as above
# How it was run: as §1
row,Binder,SPOT peptide array binding signal intensity
1,RPVPRRPSQPLNTLS,297

# Molecular target: SpHof1-2
# Experiment: as above
# How it was run: as §1
row,Binder,SPOT peptide array binding signal intensity
1,RPVPRRPSQPLNTLS,441

# Molecular target: SpHof1-3
# Experiment: as above
# How it was run: as §1
row,Binder,SPOT peptide array binding signal intensity
1,RPVPRRPSQPLNTLS,278

# Molecular target: SpHse1
# Experiment: as above
# How it was run: as §1
row,Binder,SPOT peptide array binding signal intensity
1,RPVPRRPSQPLNTLS,297

# Molecular target: SpLsb1
# Experiment: as above
# How it was run: as §1
row,Binder,SPOT peptide array binding signal intensity
1,RPVPRRPSQPLNTLS,350

# Molecular target: SpLsb4
# Experiment: as above
# How it was run: as §1
row,Binder,SPOT peptide array binding signal intensity
1,RPVPRRPSQPLNTLS,5510

# Molecular target: SpMyo1
# Experiment: as above
# How it was run: as §1
row,Binder,SPOT peptide array binding signal intensity
1,RPVPRRPSQPLNTLS,37.8

# Molecular target: SpNbp2
# Experiment: as above
# How it was run: as §1
row,Binder,SPOT peptide array binding signal intensity
1,RPVPRRPSQPLNTLS,81.5

# Molecular target: SpPex13
# Experiment: as above
# How it was run: as §1
row,Binder,SPOT peptide array binding signal intensity
1,RPVPRRPSQPLNTLS,4.25

# Molecular target: SpRvs167
# Experiment: as above
# How it was run: as §1
row,Binder,SPOT peptide array binding signal intensity
1,RPVPRRPSQPLNTLS,3150

# Molecular target: SpSla1-D1-D2
# Experiment: as above
# How it was run: as §1
row,Binder,SPOT peptide array binding signal intensity
1,RPVPRRPSQPLNTLS,13

# Molecular target: SpSla1-D3
# Experiment: as above
# How it was run: as §1
row,Binder,SPOT peptide array binding signal intensity
1,RPVPRRPSQPLNTLS,2
